Screening data as filed in PubChem BioAssay.
CSC inhib: cancer stem cell viability inhibitors, primary screen, luminescence | cancer stem cell-like cells viability | AID 2717, 2010 | 1.1% of 300,000 active | inhibition, % at 7.5 µM; in the data active = inhibition above about 75%; inconclusive = no clear call, values can overlap the other calls; tested in HMLE shEcad cells
Beta cell apopt: inhibitors of cytokine-induced beta cell apoptosis, primary screen, luminescence; protection from apoptosis, % (test concentration not listed); 0.8% of 300,000 active; INS-1E cytokine-induced death, ATP luminescence, 48 h; percent of positive-control rescue, neutral wells zero;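 active = Every replicate reaches about 75%, or at least half do and their mean reaches it too, limit read from the data; inconclusive = At least half of replicates reach the limit but their mean does not; inactive = Under half of replicates reach the limit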;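 note: higher means more ATP so stronger rescue from cytokine killing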
Calb FLC: C. albicans growth inhibition with fluconazole, primary screen, CaCi-2 strain, Alamar Blue fluorescence; C. albicans CaCi-2 (fluconazole-resistant clinical isolate) + fluconazole, 48 h; growth inhibition, % (test concentration not listed); 0.57% of 300,000 active; AID 1979, 2009;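 active = growth inhibition above about 58% in most replicates, limit read from the data, passing the limit was not always enough; inconclusive = exactly half the replicates above a set limit; inactive = most replicates below a set limit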;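 note: all wells also contain fluconazole at 8 µg/ml as a sub-toxic cotreatment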
Mdm2 MdmX PPI: inhibitors of human Mdm2-MdmX association, primary screen, cell-based, luminescence, split luciferase, SaOS-2, uHTS. Protein Mdm4 (Homo sapiens) + E3 ubiquitin-protein ligase Mdm2 (Homo sapiens), …. SaOS-2 split-luciferase Mdm2/MdmX complementation. inhibition, % at 8 µM. 3% of 330,000 active. AID 485346, 2010;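 active = inhibition of at least 50% at 8 µM in the primary screen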
Target sequence (O15151 whole entry, looked up): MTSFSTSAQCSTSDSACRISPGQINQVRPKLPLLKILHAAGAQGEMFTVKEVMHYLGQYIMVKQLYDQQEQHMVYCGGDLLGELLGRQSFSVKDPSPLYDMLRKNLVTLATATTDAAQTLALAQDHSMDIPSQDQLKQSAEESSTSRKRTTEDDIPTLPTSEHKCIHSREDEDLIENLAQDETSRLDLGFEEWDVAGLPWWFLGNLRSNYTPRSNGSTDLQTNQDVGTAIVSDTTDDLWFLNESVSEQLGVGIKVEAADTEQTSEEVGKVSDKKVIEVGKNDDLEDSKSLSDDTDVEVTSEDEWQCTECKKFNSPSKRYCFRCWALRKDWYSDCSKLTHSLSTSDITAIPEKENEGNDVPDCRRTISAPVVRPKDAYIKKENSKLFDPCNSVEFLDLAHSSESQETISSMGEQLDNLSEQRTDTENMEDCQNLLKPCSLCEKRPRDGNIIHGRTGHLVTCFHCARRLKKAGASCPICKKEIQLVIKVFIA
Target sequence (Q00987 whole entry, looked up): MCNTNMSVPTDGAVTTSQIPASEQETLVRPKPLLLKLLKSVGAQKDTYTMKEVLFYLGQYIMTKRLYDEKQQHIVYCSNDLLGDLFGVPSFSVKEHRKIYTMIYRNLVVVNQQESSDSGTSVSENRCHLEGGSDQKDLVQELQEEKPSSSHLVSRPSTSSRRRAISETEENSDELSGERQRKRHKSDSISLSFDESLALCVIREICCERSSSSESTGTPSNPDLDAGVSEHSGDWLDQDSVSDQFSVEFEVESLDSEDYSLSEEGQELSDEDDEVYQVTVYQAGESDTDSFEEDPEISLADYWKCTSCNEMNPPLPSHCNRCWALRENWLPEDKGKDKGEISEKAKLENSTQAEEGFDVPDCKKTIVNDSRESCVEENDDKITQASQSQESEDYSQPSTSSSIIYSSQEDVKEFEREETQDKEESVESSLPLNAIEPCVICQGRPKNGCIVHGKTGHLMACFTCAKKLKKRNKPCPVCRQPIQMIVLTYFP
SKKanGAS inh: S. pyogenes SKKanGAS growth inhibitors in kanamycin, primary screen, streptokinase expression inhibitor project, SKKanGAS strain, BacTiter-Glo luminescence. 6 h. inhibition, % at 7.5 µM. 1.3% of 300,000 active. AID 1662, 2009;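 active = mean replicate score, as percent of positive control median, at least 50; inconclusive = mean below 50 but one replicate at or above 50; inactive = mean and every replicate below 50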;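 note: strain carries kanamycin resistance gene driven by streptokinase promoter and grows in 40 µg/ml kanamycin; loss of luminescence reflects streptokinase promoter inhibition or plain growth inhibition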
MPTP block: mitochondrial permeability transition pore inhibitors, primary screen, biochemical, isolated mouse mitochondria, absorbance; Ca2+ swelling absorbance, 30 min; inhibition, % at 10 µM; 1.4% of 360,000 active;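 active = inhibition of 50% or more, scaled per plate between neutral and stimulator controls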
Numbers stand for hits; – = inactive; ? = inconclusive; · = no result shown. Shown are actives, neighbours in structure and some others; about 5.4% of the full set was active somewhere.

SMILES	CSC inhib	Beta cell apopt	Calb FLC	Mdm2 MdmX PPI	SKKanGAS inh	MPTP block
Cc1ccc(NC(=O)c2cc(S(=O)(=O)NCCC3=CCCCC3)ccc2F)cc1	·	105	–	–	–	–
CCCn1c(NC(=O)c2ccccc2Br)nc2ccccc21	–	–	–	–	58	–
Cc1cc(/C=N/NC(N)=S)c(C)n1-c1cccc(Cl)c1	–	–	104.0	–	–	–
c1ccc(-c2nc(C3CCCCC3)c3sccc3n2)cc1	–	–	–	–	84	–
Cc1ccc(C(OCC(O)CN2CCCCC2)c2ccccc2)cc1 (configuration not stated)	–	·	–	–	–	–
CC(=O)Nc1nnc(-c2ccco2)o1	–	–	–	–	–	–
CC(=O)N1CCOCCOCCN(C(C)=O)CCOCCOCC1	–	–	102	–	–	–
CC(=O)Nc1ccc(S(=O)(=O)N2CCN(c3nc(C)cc(C)n3)CC2)cc1	–	–	–	–	–	–
Cc1ccc(N(CC(=O)N/N=C/c2cccnc2)S(=O)(=O)c2ccccc2)cc1	–	–	–	–	–	–
COc1cccc(NC(=O)C(C)OC(=O)c2n[nH]c3ccccc23)c1 (configuration not stated)	·	–	·	–	·	–
O=C(Nc1nnc(-c2cc(Cl)ccc2Cl)o1)c1ccco1	–	–	–	–	74	–
CN(C)c1ccc(CNc2ncnc3sccc23)cc1	–	–	85	–	–	–
O=C(N/N=C/c1cccc(O)c1)c1ccc(NC(=O)C2CCCCC2)cc1	–	–	?	–	–	–
C[N+]1=C(/C=C/Nc2ccccc2Cl)C(C)(C)c2ccccc21	–	99	–	–	–	–
COc1ccccc1/C=C1\S/C(=N/NC(=O)c2cccc(Br)c2)NC1=O	114	–	?	–	81	–
O=C(CSc1ccccc1)N1CCCC(N2CCN(c3ccccc3)CC2)C1 (configuration not stated)	–	–	–	–	–	–
COc1ccc(-c2cc(C(F)(F)F)nc(SCc3cccc(C(=O)O)c3)n2)cc1	–	–	–	–	–	–
c1cc(-c2noc(CC3CCCCC3)n2)ccn1	–	79	·	–	–	–
COc1ccc(-c2ccc(-c3noc(C4CCCCC4)n3)c(OC)n2)cc1	–	–	–	–	–	–
C/C(=N\NC(=O)c1nnn(-c2nonc2N)c1-c1cccs1)c1ccc(O)cc1	–	–	–	–	–	–
c1ccc(C[C@H]2CNCCN2CCc2cccc3ccccc23)cc1	–	–	–	–	–	–
CCOC(=O)C1CCC(CNCc2ccc(Cl)cc2)CC1 (configuration not stated)	·	·	–	–	–	–
O=[N+]([O-])c1ccc2c(c1)[nH]c(=S)n2-c1ccccc1	–	–	85	–	–	–
CCNc1nc(NCC)nc(-n2nc(C)cc2C)n1	–	–	–	–	87	–
COC(=O)/C=C1\S/C(=N/NC(=O)c2ccccc2)NC1=O	–	–	–	–	–	–
SMILES	CSC inhib	Beta cell apopt	Calb FLC	Mdm2 MdmX PPI	SKKanGAS inh	MPTP block
COc1c(N2CCN(C(=S)NCc3ccccc3)C(C)C2)c(F)cc2c(=O)c(C(=O)O)cn(C3CC3)c12 (configuration not stated)	·	–	–	–	106	–
Cc1ccc(SCC2(O)CCN(C(=O)c3ccc(Cl)cc3)CC2)cc1	–	–	–	–	–	–
O=S(=O)(Nc1cc(Sc2cccc3cccnc23)c(O)c2ccccc12)c1ccccc1	·	·	–	·	91	·
Fc1ccc(-c2ccc(CNCc3ccccn3)o2)cc1	–	·	–	–	–	–
N#Cc1c(-c2ccccc2)nc(-c2ccccc2)nc1N1CCOCC1	–	–	–	–	–	–
O=C1CCSc2ccc(Cl)cc2N1Cc1ccc(Cl)cc1	–	–	–	–	53	–
OCCN1CCN(CCCc2c3c(cc4c2CCC4)CCC3)CC1	95	–	–	–	–	–
Cc1noc(NC(=O)c2ccc(Cl)c(Cl)c2)c1Cl	–	–	89.4	–	–	–
COc1cc(NC(=O)c2ccccc2)c(OC)cc1Cl	–	–	–	–	–	–
Cc1nc(NS(=O)(=O)c2ccc(Br)cc2)c2c3c(sc2n1)CCC3	–	–	92	–	–	–
O=C(Cn1c(-c2ccccc2)c[n+]2ccsc12)c1ccc([N+](=O)[O-])cc1	–	94.3	–	–	–	–
COc1cc(OC)cc(C(=O)Nc2ccc3nc4n(c(=O)c3c2)CCCCC4)c1	–	–	–	–	–	–
Cn1cccc1C1CCCN1CC(=O)Nc1c(Cl)cc(Cl)cc1Cl (configuration not stated)	–	–	·	–	·	–
CN1/C(=C\C=C2/C(=O)Oc3ccccc3C2=O)C(C)(C)c2ccccc21	–	–	–	·	–	·
CCCCCOc1ccc(/C=N/NC(=O)c2nnn(-c3nonc3N)c2CN2CCCCCC2)cc1	–	–	–	–	–	–
Cc1ccc(S(=O)(=O)NCCC(=O)N2CCN(S(=O)(=O)c3cccc(F)c3)CC2)cc1C	–	·	–	–	–	–
Cc1ccc(C)c(N2CCN(C(=O)c3ccc4nc(-c5ccco5)c(-c5ccco5)nc4c3)CC2)c1	–	–	–	–	–	–
O=C(COc1ccc2c(c1)OCO2)Nc1ccc(Cl)cn1	–	–	–	–	–	–
C/C(=N\OCc1ccc(C#N)cc1)c1cc2ccccc2o1	–	–	77.7	–	–	–
O=C1Nc2ccccc2C1C(C[N+](=O)[O-])c1ccccc1 (configuration not stated)	–	–	–	–	–	–
Brc1ccc(/C=N/Nc2ccccc2)cc1	78.9	–	–	–	–	–
Cc1cc2oc(=O)cc(CNc3ccccc3F)c2cc1O	–	–	–	–	50.6	–
CN(Cc1c(F)cccc1Cl)C(=O)c1cc2ccccc2o1	–	99	–	–	–	–
COc1cccc(-c2cc(C(=O)Nc3ccncc3)c3ccccc3n2)c1	–	–	–	–	–	–
O=C(COc1ccc(Cl)cc1)NCCSCc1cccc(Cl)c1	·	–	–	–	–	–
SMILES	CSC inhib	Beta cell apopt	Calb FLC	Mdm2 MdmX PPI	SKKanGAS inh	MPTP block
COc1ccc(-c2nn(-c3ccccc3)cc2/C=C2/SC(=S)N(CCC(=O)O)C2=O)c(C)c1	85	–	–	–	–	–
CC1(C)COCN1C(=O)c1ccc(C#N)cc1	–	–	–	–	–	–
Cc1ncc([N+](=O)[O-])n1CCOC(=O)C12CC3CC(CC(C3)C1)C2	–	–	–	–	–	–
COc1ccc(-n2c(=S)[nH]c3cc(C(=O)NC4CCCCC4)ccc3c2=O)c(OC)c1	–	–	–	–	–	–
COc1ccc(Cl)cc1C(=O)NNC(=S)NC(=O)c1ccc(F)c(F)c1	·	·	–	–	99	–
O=C(NNc1ccc(Cl)cc1)c1sccc1Cl	94.4	–	104.9	–	–	–
